High-throughput results (PubChem)
This is a sample that favours compounds with a hit; in the whole collection about 4.1% have one here.
GDH-TPI counter-1: GDH-TPI coupled enzyme inhibition counter-screen; GDH-TPI coupled enzyme counterscreen, NADH absorbance; inhibition, % at 4.8 µM; 360,000 tested, 1.2% active; AID 588335; in the data active means inhibition above about 30%
Mtb UGM inh: inhibitors of M. tuberculosis UDP-galactopyranose mutase; AID 504406; inhibition, % at 10 µM; 320,000 tested, 0.06% active; purified UGM, fluorescence polarization probe displacement; P9WIQ1; in the data active means inhibition above about 10%, passing the limit was not always enough; inconclusive means no clear call, values can overlap the other calls
RecA splice inh: blocks M. tuberculosis RecA intein splicing; 290,000 tested, 0.75% active; P9WHJ3; inhibition, % (no concentration beside the values); cell-free RecA intein splicing, fluorescence; in the data active means inhibition above about 30%; inconclusive means no clear call, values can overlap the other calls
Rv3671c protease: Rv3671c (M. tuberculosis) protease inhibition; 320,000 tested, 0.048% active; inhibition, % at 5.96 µM; P9WHR9; AID 2606; in the data active means inhibition above about 38%;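 further: extracellular domain of Rv3671c used as enzyme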
FBA Mtb inh: Mtb fructose-bisphosphate aldolase inhibition | purified M. tuberculosis FBA, fluorescence read-out | 360,000 tested, 2.3% active | P9WQA3 | inhibition, % at 1 µM
Target sequence (P9WQA3 whole entry, looked up): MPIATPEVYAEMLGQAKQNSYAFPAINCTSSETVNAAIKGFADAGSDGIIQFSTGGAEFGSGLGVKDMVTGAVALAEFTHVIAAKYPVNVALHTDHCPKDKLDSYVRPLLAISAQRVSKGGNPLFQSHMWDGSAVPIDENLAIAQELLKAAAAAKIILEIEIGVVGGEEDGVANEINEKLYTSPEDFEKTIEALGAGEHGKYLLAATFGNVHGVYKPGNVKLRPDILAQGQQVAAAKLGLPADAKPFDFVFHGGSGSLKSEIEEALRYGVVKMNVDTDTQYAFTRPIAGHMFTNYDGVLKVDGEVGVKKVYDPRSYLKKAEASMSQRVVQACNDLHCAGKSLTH
BH1578 lux ind: induces V. cholerae light production without autoinducers. V. cholerae BH1578 lux reporter, luminescence, 6 h. 350,000 tested, 0.16% active. activation, % at 18.7 µM; in the data active means activation mostly above about 9.7%, no sharp cut-off; inconclusive means no clear call, values can overlap the other calls; inactive means mostly below about 3.7%
Mtb FBA confirm: Mtb FBA inhibition, confirmed; shares compounds with FBA Mtb inh; purified M. tuberculosis FBA, fluorescence read-out; inhibition, % at 1 µM; 5,600 tested, 78% active
GDH-TPI counter-2: counter-screen for M. tuberculosis FBA inhibitors: GDH-TPI coupled enzyme inhibition; shares compounds with FBA Mtb inh; GDH-TPI coupled enzyme counterscreen, fluorescence; inhibition, % at 1 µM; 5,600 tested, 81% active; AID 652141; in the data active means inhibition above about 10%
Hits are given with their value. Unless noted, no stated cut-off is given here; in the data, active means inhibition above about 27%; inactive means the rest.

`CC(Oc1ccc2c3c(c(=O)oc2c1)CCC3)C(=O)NCC1CCC(C(=O)O)CC1` (stereo unspecified) gave GDH-TPI counter-1 inactive, Mtb UGM inh inactive, RecA splice inh inactive, Rv3671c protease inactive, FBA Mtb inh inactive and BH1578 lux ind inactive.
CCCCC(=O)N/N=C/c1ccc(-c2ccc([N+](=O)[O-])cc2)o1 was read as GDH-TPI counter-1 inactive, Mtb UGM inh inactive, RecA splice inh inactive, Rv3671c protease inactive, FBA Mtb inh inactive and BH1578 lux ind inactive.
For CC(Oc1ccc2c3c(c(=O)oc2c1)CCCC3)C(=O)NCc1cccnc1 (stereo unspecified) the results were GDH-TPI counter-1 inactive, Mtb UGM inh inactive, RecA splice inh inactive, Rv3671c protease inactive, FBA Mtb inh 71, BH1578 lux ind inactive, Mtb FBA confirm active and GDH-TPI counter-2 155.
`Cc1cc(NC(=O)COc2ccccc2)n(-c2ccccc2)n1` gave GDH-TPI counter-1 inactive, Mtb UGM inh inactive, RecA splice inh inactive, Rv3671c protease inactive, FBA Mtb inh inactive and BH1578 lux ind inactive.
N#CCC(=O)N/N=C/c1cn(Cc2ccccc2C#N)c2ccccc12 was read as GDH-TPI counter-1 inactive, Mtb UGM inh inactive, Rv3671c protease inactive, FBA Mtb inh inactive and BH1578 lux ind inactive.
O=C(c1c[nH]c2ccc(S(=O)(=O)N3CCC4(CC3)OCCO4)cc2c1=O)N1CCC2(CC1)OCCO2 was read as GDH-TPI counter-1 inactive, Mtb UGM inh inactive, RecA splice inh inactive, Rv3671c protease inactive, FBA Mtb inh 34, BH1578 lux ind inactive, Mtb FBA confirm 46 and GDH-TPI counter-2 44.
Screening COC(=O)[C@@]12CCCN1[C@H](c1ccc(-c3ccc(OC)cc3)c(OC)c1)[C@@H]1C(=O)N(C)C(=O)[C@@H]12 returned GDH-TPI counter-1 inactive, Mtb UGM inh inactive, Rv3671c protease inactive, FBA Mtb inh 28.8, BH1578 lux ind inactive, Mtb FBA confirm active and GDH-TPI counter-2 active.
For CC(C)Cn1c(/C=C/c2ccco2)nc2ccccc21 the results were GDH-TPI counter-1 inactive, Mtb UGM inh inactive, RecA splice inh inactive, Rv3671c protease inactive, FBA Mtb inh inactive and BH1578 lux ind inactive.
For COc1ccc(CNC(=O)COC(=O)CN2C(=O)COc3ccccc32)cc1 the results were GDH-TPI counter-1 inactive, Mtb UGM inh inactive, RecA splice inh inactive, Rv3671c protease inactive, FBA Mtb inh inactive and BH1578 lux ind inactive.
Screening CC1(C(=O)NS(=O)(=O)c2ccccc2)CCN1C(=O)Cc1ccc(Cl)cc1Cl (stereo unspecified) returned GDH-TPI counter-1 inactive, FBA Mtb inh inactive and BH1578 lux ind inactive.
`CSCC[C@H](NC(=O)c1cc2c([nH]c3ccccc32)c(-c2ccccc2)n1)C(=O)O` gave GDH-TPI counter-1 inactive, Mtb UGM inh inactive, RecA splice inh inactive, Rv3671c protease inactive, FBA Mtb inh 47.4, BH1578 lux ind inactive, Mtb FBA confirm inactive and GDH-TPI counter-2 15.3.
Screening Cc1c(C)c2ccc(OC(C)C(=O)N3CC[C@@]4(O)CCCC[C@H]4C3)cc2oc1=O (stereo partly specified) returned GDH-TPI counter-1 inactive, Mtb UGM inh inactive, Rv3671c protease inactive, FBA Mtb inh 96.0, BH1578 lux ind inactive, Mtb FBA confirm active and GDH-TPI counter-2 active.
CN(CCO)C(=O)C1CCN(c2ncc(C(F)(F)F)cc2Cl)CC1 was read as GDH-TPI counter-1 inactive, Mtb UGM inh inactive, RecA splice inh inactive, Rv3671c protease inactive, FBA Mtb inh 40.6, BH1578 lux ind inactive, Mtb FBA confirm 79.5 and GDH-TPI counter-2 62.5.
CCCn1nc2cc(C(=O)NCc3ccc(C)cc3)ccc2c1OC was read as GDH-TPI counter-1 inactive, Mtb UGM inh inactive, RecA splice inh inactive, Rv3671c protease inactive, FBA Mtb inh 58, BH1578 lux ind inactive, Mtb FBA confirm 45 and GDH-TPI counter-2 35.
O=C(CCc1ccccc1O)N/N=C/c1ccc(Sc2cccc3cccnc23)o1 was read as GDH-TPI counter-1 inactive, Mtb UGM inh inactive, RecA splice inh inactive, Rv3671c protease inactive, FBA Mtb inh inactive and BH1578 lux ind inactive.
CCN(CC)c1ccc2ccc(=O)oc2c1 was read as GDH-TPI counter-1 inactive, Mtb UGM inh inactive, RecA splice inh inactive, Rv3671c protease inactive, FBA Mtb inh 53, BH1578 lux ind inactive, Mtb FBA confirm 74 and GDH-TPI counter-2 67.
Screening COc1ccc(-c2nc(C#N)c(NCc3cccnc3)o2)cc1OC returned GDH-TPI counter-1 inactive, Mtb UGM inh inactive, RecA splice inh inactive, Rv3671c protease inactive, FBA Mtb inh 30, BH1578 lux ind inactive, Mtb FBA confirm 53 and GDH-TPI counter-2 39.
Screening COc1ccc2cc(CO)c3cc(OC)c(OC)cc3c2c1 returned GDH-TPI counter-1 inactive, Mtb UGM inh inactive, Rv3671c protease inactive, FBA Mtb inh inactive and BH1578 lux ind inactive.
Screening O=C(O)/C(=C/c1ccco1)NC(=O)c1ccccc1 returned GDH-TPI counter-1 inactive, Mtb UGM inh inactive, RecA splice inh inactive, Rv3671c protease inactive, FBA Mtb inh inactive and BH1578 lux ind inactive.
`Cc1cccc2c1-c1sc(C(=O)Nc3cccc([N+](=O)[O-])c3C)cc1CO2` gave GDH-TPI counter-1 inactive, Mtb UGM inh inactive, RecA splice inh inactive, Rv3671c protease inactive, FBA Mtb inh inactive and BH1578 lux ind inactive.
`Cc1cc(C)n2ncc(C(=O)NCc3ccc(Cl)cc3)c2n1` gave GDH-TPI counter-1 inactive, Mtb UGM inh inactive, RecA splice inh inactive, Rv3671c protease inactive, FBA Mtb inh 33.7, BH1578 lux ind inactive, Mtb FBA confirm 118.2 and GDH-TPI counter-2 88.6.
Screening Cc1cc(/C=N/NC(=O)Cn2c3ccccc3c(=O)c3ccccc32)c(C)n1-c1ccccc1 returned GDH-TPI counter-1 inactive, Mtb UGM inh inactive, RecA splice inh inactive, Rv3671c protease inactive, FBA Mtb inh 66, BH1578 lux ind inactive, Mtb FBA confirm active and GDH-TPI counter-2 active.
`CC(Oc1cc2oc(=O)c3c(c2cc1Cl)CCCC3)C(=O)NCc1cccnc1` (stereo unspecified) gave GDH-TPI counter-1 inactive, Mtb UGM inh inactive, RecA splice inh inactive, Rv3671c protease inactive, FBA Mtb inh inactive and BH1578 lux ind inactive.
CCOc1ccc2oc(C(=O)NCC3CCCO3)c(C)c2c1 (stereo unspecified) was read as GDH-TPI counter-1 inactive, Mtb UGM inh inactive, RecA splice inh inactive, Rv3671c protease inactive, FBA Mtb inh inactive and BH1578 lux ind inactive.
CCOC(=O)c1cn(Cc2cccc(Cl)c2)c2cc(C)nn2c1=O was read as GDH-TPI counter-1 inactive, Mtb UGM inh inactive, RecA splice inh inactive, Rv3671c protease inactive, FBA Mtb inh 28, BH1578 lux ind inactive, Mtb FBA confirm 67 and GDH-TPI counter-2 53.
`COc1ccc(-c2cc(C(=O)N(C)CC(=O)Nc3cccc(F)c3)c3ccccc3n2)cc1` gave GDH-TPI counter-1 inactive, Mtb UGM inh inactive, RecA splice inh inactive, Rv3671c protease inactive, FBA Mtb inh 53.8, BH1578 lux ind inactive, Mtb FBA confirm 114.7 and GDH-TPI counter-2 82.8.
`CCOC(=O)c1ccc(Oc2c(C)oc3cc(OS(C)(=O)=O)ccc3c2=O)cc1` gave GDH-TPI counter-1 inactive, Mtb UGM inh inactive, RecA splice inh inactive, Rv3671c protease inactive, FBA Mtb inh inactive and BH1578 lux ind inactive.
